CYP2C19 inhib = blocks human cytochrome P450 2C19; CYP2C19 Supersomes, luciferin-H EGE luminescence, 30 min; hit rate 21% among 96,000; P33261; inhibition, % at 5 µM;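 active = CYP2C19 inhibition above a set limit at 5 µM in the primary screen, cut at about 50% in these data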
Target sequence (P33261 whole entry, looked up): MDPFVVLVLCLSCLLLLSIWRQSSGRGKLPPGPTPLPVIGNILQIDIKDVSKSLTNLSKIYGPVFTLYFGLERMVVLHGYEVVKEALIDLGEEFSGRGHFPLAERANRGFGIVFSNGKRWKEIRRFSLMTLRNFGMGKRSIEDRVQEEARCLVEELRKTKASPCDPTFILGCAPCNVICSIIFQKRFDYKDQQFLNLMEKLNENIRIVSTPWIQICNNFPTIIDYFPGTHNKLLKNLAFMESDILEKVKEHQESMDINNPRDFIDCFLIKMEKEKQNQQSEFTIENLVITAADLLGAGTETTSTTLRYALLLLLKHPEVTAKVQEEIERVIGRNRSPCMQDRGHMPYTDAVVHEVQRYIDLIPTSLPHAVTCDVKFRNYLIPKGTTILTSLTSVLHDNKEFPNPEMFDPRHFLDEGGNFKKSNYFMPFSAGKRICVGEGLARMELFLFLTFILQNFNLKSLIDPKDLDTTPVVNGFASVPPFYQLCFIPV
CYP2C9 inhib = human CYP2C9 inhibition; P11712; CYP2C9 Supersomes, luciferin-H conversion, luminescence; inhibition, % at 5 µM; hit rate 20% among 96,000;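 active = blocking of liver enzyme CYP2C9 beyond about 50% at 5 µM, limit read from the data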
PostGolgi ctrl = yeast control strain growth, post-Golgi counter-screen; inhibition, % at 10 µM; efflux-deficient yeast background strain, growth absorbance A615, 16 h; hit rate 5% among 98,000
CYP2C19 activ = activators of human cytochrome P450 2C19. P33261. recombinant CYP2C19, luciferin-H EGE luminescence; hits give high values; 0 = fully inhibited enzyme, 1 = untreated enzyme. activation factor at 5 µM. 96,000 tested, under 10 active. AID 1025;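 active = activation factor of at least 2 at 5 µM in the primary screen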
CYP2C9 act = activators of human CYP2C9; P11712; hit rate 1.4% among 96,000; recombinant CYP2C9, luciferin-H conversion, luminescence; hits give high values; factor 1 = untreated enzyme, 0 = blocked; activation factor at 5 µM;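 active = activation factor of 2 or more for CYP2C9 at a 5 µM dose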
PostGolgi yeast = growth inhibition of a yeast mutant, post-Golgi transport screen; inhibition, % at 10 µM; AID 739; post-Golgi transport phenotypic cell assay; hit rate 0.9% among 98,000;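 also: yeast cells grown in 1536-well plates; yeast grown about 18 h at 30C before absorbance read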
Of the large screens only hits and unclear results are named; the others gave an inactive call. The list is a sample of the results. Rule as the data show it, unless noted: active = inhibition above about 30%; inactive = the rest.

CCCN(C(=O)Cn1ncc2c(=O)oc3ccccc3c21)c1cccc(C)c1	CYP2C9 inhib 59.9
CC1(N2CCOCC2)CC2(O)C(=[N+]1[O-])CCc1c2no[n+]1[O-] (stereo unspecified)	none
COc1ccc(N(CC(=O)Nc2nc3ccc(C)cc3s2)S(=O)(=O)c2c(C)nn(C)c2C)cc1	PostGolgi ctrl 32.5
O=C(C1CC1)N1CCc2cc(Br)cc(S(=O)(=O)NC3CCCCC3)c21	none
O=C1Nc2cc(C(=O)N3CCN(Cc4ccccc4)CC3)ccc2SC1N1CCOCC1 (stereo unspecified)	none
O=c1c2cc(-c3ccccc3)sc2ncn1/N=C/c1ccco1	none
CCSc1nc2ccccc2n1C(=O)c1ccc(S(=O)(=O)N2CCCCC2)cc1	none
COc1ccc(C(=O)NCCCCCC(=O)O)cc1OC	none
COc1ccc(S(=O)(=O)N(C)CC(=O)N2CCOCC2)cc1Cl	none
CC(C)N(Cc1nc(-c2ccc(Cl)cc2)no1)C(=O)c1cccs1	CYP2C19 inhib 78, CYP2C9 inhib 89
O=C(CN1CCC(NC(=O)c2ccc(F)cc2)CC1)NCc1ccccc1F	none
CCOc1ccccc1OCCCC(=O)N1CCN(S(=O)(=O)c2cccc(F)c2)CC1	CYP2C19 inhib 75
CC(=O)[C@H]1[C@@H]2C(=O)N(c3cccc(Cl)c3)C(=O)[C@@H]2[C@H]2c3ccccc3C=CN21	none
CCOc1ccc2[nH]cc(C(=O)N3CCN(CC)CC3)c(=O)c2c1	none
CCCCCOc1ccc(OC(=O)c2ccncc2)cc1	none
COC(=O)c1ccc(CN2C(=O)c3ccccc3S2(=O)=O)cc1	CYP2C19 inhib 84, CYP2C9 inhib 60
CCC(CC)C(=O)c1c[nH]c(C(=O)NCC2CCCO2)c1 (stereo unspecified)	none
CCC(C)n1c(C)nc2c(c1=O)c1nc3ccccc3nc1n2-c1ccc2c(c1)OCCO2 (stereo unspecified)	none (no result: PostGolgi ctrl, PostGolgi yeast)
O=C(O)CCCC(=O)NS(=O)(=O)c1ccc(Cl)cc1	none
CCCSc1nc(C)c(CC(=O)O)c(=O)[nH]1	none
O=C(CCSc1nc(-c2ccco2)cc(C(F)(F)F)n1)N1CCCc2ccccc21	CYP2C19 inhib 96, CYP2C9 inhib 92, PostGolgi ctrl 38
C/C=C/C=[N+](\[O-])C(C)/C(=N/O)c1ccc(F)cc1 (stereo unspecified)	none
CC(=O)N(Cc1cc(=O)[nH]c2ccccc12)c1ccc(C)cc1	CYP2C19 inhib 51, CYP2C9 inhib 64
O=C(Nc1cc(S(=O)(=O)N2CCCC2)ccc1Cl)C1=COCCO1	CYP2C19 inhib 52
CCc1ccccc1OCc1nnc(N)s1	none
COc1ccc(Cc2nnc(SCC(=O)NCc3ccco3)o2)cc1	none
CCOc1ccc(C2N(c3ccc(OC)cc3)C(=O)C3CCCN32)cc1OC (stereo unspecified)	none
O=c1c2ccccc2nc(SCc2nc(-c3ccccc3)no2)n1-c1ccc(F)cc1	CYP2C9 inhib 58.6
COc1ccc(NS(=O)(=O)CC23CCC(CC2=O)C3(C)C)cc1 (stereo unspecified)	none
COc1cccc(-c2nc(CS(=O)(=O)CC(=O)N3CCc4ccccc43)c(C)o2)c1	none
c1ccc(-n2cccc2CNC2CCCCC2)cc1	none
Cc1nn(C(C)C(=O)NCC2CCCO2)c(=O)c2cc3occc3n12 (stereo unspecified)	none
COc1ccc(OC)c(NC(=O)C2CCCN2C(=O)C2CCC(C)CC2)c1 (stereo unspecified)	CYP2C19 inhib 53, CYP2C9 inhib 57
CCN(CCCNC(=O)CN(C)S(=O)(=O)c1ccc2c(c1)CCC(=O)N2)c1cccc(C)c1	CYP2C9 inhib 64
CC1(C)CC(=O)C2=C(C1)Oc1ncn(CCO)c(=N)c1C2c1ccccc1 (stereo unspecified)	PostGolgi ctrl 31
CC1=NCCN1S(=O)(=O)c1cc(Cl)ccc1Cl	CYP2C19 inhib 51, CYP2C9 act 2.8
C=C(C)c1cccc(C(C)(C)NC(=O)NCCCn2ccnc2)c1	CYP2C19 inhib 97.6, CYP2C9 inhib 96.3
CCOC(=O)c1c(NC(=O)CSc2nnnn2C)sc(C)c1-c1ccc(C)cc1	CYP2C9 inhib 76
Cc1cc(C)c2c3c(sc2n1)C(c1cccc(F)c1)C(C#N)=C(N)O3 (stereo unspecified)	PostGolgi ctrl 73.7
CCOc1cc(CNc2ccccc2)cc(Br)c1OCc1ccccc1F	CYP2C9 inhib 54
C=CCNC(=O)c1onc(CSc2ccc(C(C)C)cc2)c1C(=O)O	CYP2C9 inhib 87, PostGolgi ctrl 33
COC(=O)c1cccc(NC(=O)CCSc2ccc(Cl)cc2)c1C	none
CS(=O)(=O)N1Cc2ccccc2CC1C(=O)Nc1ccccc1C(N)=O (stereo unspecified)	none
Cc1cc(-c2ccco2)n(-c2ccccc2)n1	none
CN(CC(=O)NCCC1=CCCCC1)S(=O)(=O)c1ccc2c(c1)CCC(=O)N2	none
Cn1c(SCC(=O)Nc2cc(=O)n(C)c(=O)n2C)nnc1-c1cccs1	none (no result: PostGolgi ctrl, PostGolgi yeast)
CCC(=O)c1ccc(OCc2ccc(C(=O)OC)o2)c(OC)c1	CYP2C9 inhib 56
Cc1cc(N2CCN(C(=O)c3ccco3)CC2)n2nc(C)c(-c3ccc(Cl)cc3)c2n1	none (no result: PostGolgi ctrl, PostGolgi yeast)
CCn1c(SCC(=O)Nc2nnc(C)s2)nc2c(c1=O)SC(C)C2 (stereo unspecified)	CYP2C9 inhib 62.2, PostGolgi ctrl 38.7
Cc1ccc(C)c(Cn2nnc3c(=O)[nH]c(C4CCCN(C(=O)C5CCCCC5)C4)nc32)c1 (stereo unspecified)	CYP2C19 inhib 73, CYP2C9 inhib 89
S=c1nc(-c2cccc(Br)c2)[nH][nH]1	none
CCC(=O)Nc1nnc(C(C)(C)C)s1	none
CC(NC(=O)Cc1cccs1)c1ccc2c(c1)OCO2 (stereo unspecified)	PostGolgi ctrl 37
CC(=O)c1cccc(NC(=O)N2CCCC2C(=O)Nc2ccccc2C)c1 (stereo unspecified)	CYP2C9 inhib 56
CCOC(=O)CCCn1ncn2c(cc3occc32)c1=O	none
O=S(=O)(c1cc(Cl)ccc1Cl)N1CCCCC1	CYP2C19 inhib 65, CYP2C9 act 3.3
O=C(c1cc2nc(-c3ccccc3)cc(-c3ccccc3)n2n1)N1CCN(C(=O)c2ccco2)CC1	none
Cc1cc(C)c(C)c(S(=O)(=O)N2C(=S)NC(=O)C2CC(C)C)c1C (stereo unspecified)	PostGolgi ctrl 33
O=C(NCCC1=CCCCC1)c1cnsn1	CYP2C19 inhib 65
CC(=O)NS(=O)(=O)c1cccnc1Nc1ccc(Cl)cc1	CYP2C9 inhib 85
O=C(Nc1cccc(F)c1)c1ccccc1	none
N#CC1=C(N)OC2=C(C(=O)CCC2)C1c1ccc(OC(=O)N2CCOCC2)cc1 (stereo unspecified)	PostGolgi ctrl 38
O=C(COc1cccc(C(F)(F)F)c1)NCCCN1CCCC1=O	none
NS(=O)(=O)c1ccc(NS(=O)(=O)c2cccs2)cc1	none
COc1ccc(CNC(=O)C(c2cccs2)N(C(=O)c2csnn2)C2CC2)cc1 (stereo unspecified)	none
O=C1c2cccc3c([N+](=O)[O-])ccc(c23)C(=O)N1c1ccccn1	none
CC1CCN(C(=O)C2CC(c3ccc(F)cc3)=NO2)CC1 (stereo unspecified)	none
COc1ccccc1N1CCN(CCc2n[nH]c(=S)n2-c2ccccc2)CC1	none
CCCNC(=O)COC(=O)CCC(=O)c1ccc(F)cc1	none
Cc1oc(-c2ccccc2)nc1C(=O)OCC(=O)NC(=O)NCC(C)C	CYP2C9 inhib 51
